An excerpt weighted towards active compounds, which were near 2.1% of everything screened.
KKLEB tox – cytotoxicity in KKLEB CF airway cells, primary screen, cytotoxicity control for CF NF-kB inhibitor project, cell-based, uHTS, fluorescence assay plates | KKLEB CF airway cells viability, ATPlite luminescence, overnight; active compounds read low; cells stimulated with P. aeruginosa culture filtrate | activity change (cytotoxicity), % at 5 µM | actives 0.36% (n = 360,000);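 active means corrected activity change at or below -50% at 5 µM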
EWS-Fli block – EWS/Fli-driven NR0B1 reporter inhibitors, primary screen, A673 cells, NR0B1 luciferase, luminescence, MLPCN library | viability-normalised | inhibition, % at 12.6 µM | actives 0.67% (n = 350,000);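 active means mean inhibition of at least 50% after viability correction, with every replicate also passing that limit; inconclusive means mean reaches 50% but only one of two replicates passes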;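 further: firefly luciferase signal divided by Alamar Blue viability fluorescence both relative to DMSO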
PAX8 inh HTS – inhibitors of PAX8-driven TPO luciferase reporter, primary screen, RMG-I cells, single concentration | SteadyGlo, 24 h | inhibition, % at 12.6 µM | actives 1.2% (n = 360,000);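 active means mean replicate inhibition at least 60% with every replicate also reaching 60%; inconclusive means only one of the two criteria is met; inactive means mean below 60% and not all replicates reaching 60%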;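 further: luciferase light reporting Pax8 driven TPO promoter activity; plate controls were median of neutral control wells for no effect and mitoxantrone controls for full effect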
CF NFkB block – inhibitors of PAF-induced NF-kB signaling, primary screen, cell-based, GFP fluorescence, uHTS. actives 0.86% (n = 360,000). AID 588850, 2011. inhibition, % at 5 µM. KKLEB NF-kB-GFP reporter, GFP fluorescence overnight;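 active means at least 50% inhibition at 5 µM, scaled per plate between neutral and stimulator controls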;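 further: PAF is a Pseudomonas aeruginosa culture filtrate used as stimulus; plate controls were PAF-stimulated DMSO wells for no effect and unstimulated DMSO wells for full effect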
HIF-2a inh – HIF-2a reporter inhibitors, primary screen, luminescence, 786-0 RCC cells. inhibition, % at 18.8 µM. AID 624352, 2012. actives 0.72% (n = 360,000). 786-0 RCC cells HIF-2a reporter, luciferase luminescence, overnight;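 active means inhibition of the luminescence signal of 40% or more relative to plate controls, in a single-dose primary screen at 18.75 µM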
CF NFkB inh conf – inhibitors of PAF-induced NF-kB signaling, retest, confirmation, cell-based, GFP fluorescence, single concentration; inhibition, % at 5 µM; shares compounds with CF NFkB block; KKLEB CF airway cells, overnight; AID 602472, 2012; actives 64% (n = 1,300); in the data active means inhibition above about 40%;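 further: stimulus PAF is a Pseudomonas aeruginosa filtrate and not platelet activating factor; plate controls were DMSO wells with stimulus for no effect and unstimulated DMSO wells for full effect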
An asterisk follows results filed as active; ? = inconclusive; . = no result given; ! = repeats disagree.

SMILES	KKLEB tox	EWS-Fli block	PAX8 inh HTS	CF NFkB block	HIF-2a inh	CF NFkB inh conf
CCCCCN(C(=O)CCC(=O)OCc1ccc(C(C)(C)C)cc1)c1c(N)n(CCCC)c(=O)[nH]c1=O	-7	22	7	37	19	.
CC(C)(C)S(=O)N1Cc2cc(C(=O)NCC(F)(F)F)nc(-c3cccc(-c4cccc(F)c4)c3)c2[C@@H]1CCO (stereo not given in full)	-10	20	70*	78*	15	65*
CC(C)NC(=O)N1[C@@H](CO)[C@@H](c2ccccc2)C12CN(Cc1ccc(F)cc1)C2	.	-13	.	.	.	.
Cc1noc(C)c1NC(=O)N(C)C[C@H]1Oc2ccc(NS(C)(=O)=O)cc2CC(=O)N([C@@H](C)CO)C[C@H]1C	.	3	-25	.	.	.
CCNC(=O)C[C@H]1CC[C@@H]2[C@H](COc3ccc(NC(=O)C4CCCCC4)cc3C(=O)N2C)O1	.	-1	-12	.	.	.
CC1(C)CC(=O)c2sc(NC(=O)CCS(=O)(=O)c3ccccc3)nc2C1	-12	-9	109*	68*	-42	33
C=C1CCC[C@]2(C)C[C@H]3OC(=O)C(CN4CCCCC4CO)[C@H]3CC12 (stereo not given in full)	-9	-13	-7	75*	-2	15
CCCNC(=O)CSCc1nc(-c2ccc(SC)cc2)oc1C	6	18	-3	-21	-96	.
O=C(Nc1ccc(C(F)(F)F)cc1)Nc1ccc2c(c1)[C@H]1C[C@H](CC(=O)N3CCc4ccccc4C3)O[C@@H](CO)[C@H]1O2	.	-2	43	.	.	.
C[C@H]1CN([C@@H](C)CO)C(=O)Cc2cc(NC(=O)C3CC3)ccc2O[C@@H]1CN(C)Cc1ccncc1	.	-2	-15	.	.	.
CC(C)c1cn(CC[C@H]2CC[C@H](NC(=O)C3CCCCC3)[C@H](CO)O2)nn1	.	12	.	.	.	.
C[C@@H]1CN([C@@H](C)CO)C(=O)c2cc(NC(=O)NC3CCCCC3)ccc2O[C@@H]1CN(C)Cc1ccc(C(=O)Nc2ccccc2N)cc1	.	12	12	.	.	.
COc1ccc(-c2cccc(-c3nc(C(=O)NCC(F)(F)F)cc4c3[C@H](CCO)N([S@@](=O)C(C)(C)C)C4)c2)cc1	.	8	-8	.	.	.
COc1ccccc1N(C)c1cc2c(c3c1ccn3C)C1CCC2O1 (stereo not given)	-18	-2	6	92*	16	31
CCCN(C)C[C@@H]1Oc2ncc(-c3cccc(OC)c3)cc2C(=O)N([C@H](C)CO)C[C@@H]1C	.	-6	.	.	.	.
O=C(NNc1ccccc1Br)C(O)(c1cccc(C(F)(F)F)c1)c1cccc(C(F)(F)F)c1	-47	.	25	57*	24	83*
CCc1nnc(NC(=O)c2nc(Cl)ccc2Cl)s1	8	.	10	0	-11	.
CC(C)C[C@@H](CN1CCCC1CN1C(=S)NC[C@@H]1Cc1ccc(O)cc1)N1C[C@H](Cc2ccc(O)cc2)N(CC2CCCCC2)C1=S (stereo not given in full)	-18	11	50	59*	-38	60*
CCOc1cccc2sc(NC(=O)CCS(=O)(=O)c3ccccc3)nc12	-19	2	87*	59*	-57	26
CC(=O)OCC(=O)[C@@]12OC(C)(C)O[C@@H]1CC1C3C[C@H](F)C4=CC(=O)C=CC4(C)[C@@]3(F)C(O)CC12C (stereo not given in full)	2	-3	-8	73*	26	37
COc1cc(C(=O)c2cc3c(cc2C)OCO3)cc(OC)c1OC	-19	58*	84*	58*	5	82*
COc1cc(/C=C2\SC(=O)N(CCNC(=O)c3sc4cc(F)ccc4c3Cl)C2=O)cc(OC)c1OC	-42	14	24	55*	17	67*
COc1ccc(Nc2ncnc3ccc(Br)cc23)cc1OC	-11	.	.	48	22	.
Cc1sc(NC(=O)c2ccccc2)c(C(c2ccc(Cl)cc2)N2CCN(CCO)CC2)c1C (stereo not given)	-20	0	8	26	-27	.
Cc1c(O)ccc2c(-c3ccccc3)cc(=O)oc12	20	5	12	75*	6	95*
SMILES	KKLEB tox	EWS-Fli block	PAX8 inh HTS	CF NFkB block	HIF-2a inh	CF NFkB inh conf
C[C@@H]1C[C@H]2[C@@H]3C[C@H](F)C4=CC(=O)C=C[C@]4(C)[C@@]3(F)[C@@H](O)C[C@]2(C)[C@@]1(O)C(=O)CO	-24	4	6	78*	29	25
CC(=O)c1cc(NC(=O)c2cccc(C(F)(F)F)c2)c(=O)oc1/C=C/N(C)C	-6	.	.	-15	4	.
CC(C)(O)C#Cc1ccc([C@@H]2C[C@H]3CN(c4ccccc4)C(=O)[C@]34CCCN24)s1	-1	16	?	60*	-7	44*
CCN1CCN(Cc2ccc(NC(=O)c3ccc(C)c(NC(=O)C[C@@H]4NC(=O)[C@H](Cc5ccccc5)NC4=O)c3)cc2C(F)(F)F)CC1	0	3	4	47	-8	.
Cc1cc(C)nc(Nc2cccc(Cl)c2)n1	-10	-36	-2	9	-50	.
Cc1ccc(NC(=S)c2nc3ccccc3[nH]2)c(C)c1	-23	.	-137	-18	-230	.
COc1ccc2c3c([nH]c2c1)[C@@H](CO)N(C(=O)CN(C)C)CC31CN(C(=O)c2ccncc2)C1	.	0	.	.	.	.
COc1ccc(-c2oc(=O)c3cc(OC)c(OC)cc3c2-c2ccc3c(c2)OCO3)cc1	9	-10	-8	-15	-185	.
Cc1[nH]nc2nc(SCC(=O)NCCC3=CCCCC3)n(-c3ccc(Br)cc3)c(=N)c12	-34	.	35	63*	-12	60*
O=C(C[C@H]1C[C@@H]2c3cc(NS(=O)(=O)c4ccc(F)cc4)ccc3O[C@@H]2[C@H](CO)O1)N1CCc2ccccc2C1	.	-2	-3	.	.	.
Cc1ccc(C)c(OCc2nc(-c3cccnc3)no2)c1	6	.	.	8	-122	.
COc1cc2c(cc1NC(=O)CN1CCN(S(=O)(=O)c3ccccc3F)CC1)oc1ccccc12	-40	.	.	55*	10	41*
Cc1nc([N+](=O)[O-])c(Sc2nc3ccc([N+](=O)[O-])cc3[nH]2)n1Cc1ccccc1	-50	.	4	70*	19	55*
Cc1ccc(-c2n[nH]c(=S)n2/N=C/c2ccncc2)cc1	-17	-9	-5	56*	17	85*
O=C(C(=O)N(Cc1ccccc1)Cc1ccccc1)c1c(-c2ccccc2)[nH]c2ccccc12	-81*	5	88*	94*	-23	.
Oc1ccc(C[C@H]2CNC(=S)N2CC2CCCN2C[C@H](Cc2ccc(O)cc2)N2C[C@H](Cc3ccc(O)cc3)N(CC3CCCCC3)C2=S)cc1 (stereo not given in full)	-13	12	91*	59*	-36	59*
